Results from PubChem BioAssay (EPA / NIEHS).
“And” between values parts separate entries of the source, which are not always exact repeats. Identical values can stand only once. Inconclusive results are not listed. More than one record can exist for a structure, and the calls need not agree. The source made the active and inactive calls. How the source made its calls: active means hit-call score of the fitted dose curve at least 0.9, where 1 is the maximum; inconclusive means response in the unintended direction; inactive means score below 0.9.

What was measured:
[1] = target: Cellular tumor antigen p53 (Homo sapiens) (UniProt P04637); test: TOX21_p53_BLA_p2_ratio: Tox21 HCT-116 p53 Agonism Beta-lactamase Assay, Ratio, Phase 2 (AID 2283592)
Outline: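 HCT116 cells carrying a p53-responsive beta-lactamase reporter were plated, incubated 5 h at 37C, then dosed with compounds in DMSO (217-fold dilution) for 16 h. CCF4-AM substrate was added for 2 h at room temperature; the 460/530 nm emission ratio gave gain-of-signal activity relative to DMSO.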

[2] = TOX21_p53_BLA_p3_viability: Viability Assessment in the Tox21 HCT-116 p53 Agonism Beta-lactamase Assay, Phase 3 (AID 2283593);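 further: cells exposed to compound for 16 h before reading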
Outline: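 HCT116 cells, 4000/well, dosed 5 h after plating by pin transfer (217-fold dilution from DMSO stock) and incubated 16 h at 37C, 5% CO2. Viability read as ATP luminescence with CellTiter-Glo after 30 min at room temperature.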

[3] = target: Cellular tumor antigen p53 (Homo sapiens) (UniProt P04637); test: TOX21_p53_BLA_p3_ratio: Tox21 HCT-116 p53 Agonism Beta-lactamase Assay, Ratio, Phase 3 (AID 2283596)
Outline: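 HCT116 p53-bla cells (4000/well) given compound in DMSO (217-fold dilution) after 5 h, incubated 16 h at 37C. CCF4-AM substrate 2 h at room temperature; 460/530 nm emission ratio, gain fitted against DMSO.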

[4] = TOX21_p53_BLA_p4_viability: Viability Assessment in the Tox21 HCT-116 p53 Agonism Beta-lactamase Assay, Phase 4 (AID 2283597);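 further: hits lower the luminescence signal meaning cytotoxicity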
Outline: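 HCT116 p53-bla cells (4000/well) rested 5 h at 37C, then received compounds in DMSO (217-fold dilution) for 16 h at 37C, 5% CO2. CellTiter-Glo was added after the CCF4-AM read, and luminescence was read after 30 min at room temperature.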

[5] = TOX21_p53_BLA_p5_viability: Viability Assessment in the Tox21 HCT-116 p53 Agonism Beta-lactamase Assay, Phase 5 (AID 2283600)
Outline: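 Cells were plated at 4000/well, rested 5 h at 37C, then given compounds in DMSO (217-fold dilution) for 16 h at 37C, 5% CO2. Following the CCF4-AM beta-lactamase read, CellTiter-Glo was added and luminescence was read after 30 min at room temperature.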

[6] = Tanguay_ZF_120hpf_MORT_legacy: (Legacy) Oregon State University Tanguay Lab 120 Hour Post-fertilization zebrafish Assay for Mortality (AID 2283633)
Outline: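 Dechorionated Tropical 5D wild-type zebrafish embryos, one per well from 6 hpf, were statically exposed at 28C in the dark until 120 hpf (0.64% DMSO final). Mortality was scored as present/absent by brightfield microscopy, fitted positively versus DMSO.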

[7] = Tanguay_ZF_120hpf_YSE_legacy: (Legacy) Oregon State University Tanguay Lab 120 Hour Post-fertilization zebrafish Assay for Yolk Sac Edema (AID 2283634);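 on AC50: actives raise the incidence of yolk sac edema above the DMSO baseline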
Outline: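 Tropical 5D wild-type embryos, dechorionated with pronase at 4 hpf, were exposed singly from 6 hpf to 120 hpf under static, sealed, dark conditions at 28C with 0.64% DMSO final. Yolk sac edema was scored present/absent by brightfield microscopy.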

[8] = target: Cellular tumor antigen p53 (Homo sapiens) (UniProt P04637); test: TOX21_p53_BLA_p5_ratio: Tox21 HCT-116 p53 Agonism Beta-lactamase Assay, Ratio, Phase 5 (AID 2283599)
Outline: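 HCT-116 p53-bla cells (4000/well) plated 5 h, dosed with compound (217-fold DMSO dilution) for 16 h at 37 C; CCF4-AM substrate 2 h at room temperature. Activity is the 460/530 nm emission ratio (405 nm excitation), fitted in gain-of-signal direction versus DMSO.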

[9] = target: Cellular tumor antigen p53 (Homo sapiens) (UniProt P04637); test: TOX21_p53_BLA_p4_ratio: Tox21 HCT-116 p53 Agonism Beta-lactamase Assay, Ratio, Phase 4 (AID 2283601)
Outline: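 HCT-116 p53 beta-lactamase reporter cells (4000/well) preincubated 5 h, then compound (217-fold dilution of DMSO stock) for 16 h at 37C. CCF4-AM substrate added 2 h at room temperature; 460/530 nm emission ratio fitted upward versus DMSO.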

[10] = Tanguay_ZF_120hpf_AXIS_legacy: (Legacy) Oregon State University Tanguay Lab 120 Hour Post-fertilization zebrafish Assay for Body Axis Malformation (AID 2283635);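 on AC50: potency for an increased fraction of larvae scored with body axis malformation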
Outline: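 Tropical 5D wild-type zebrafish embryos, dechorionated with pronase at 4 hpf, were placed singly in wells at 6 hpf and exposed statically to test chemical (0.64% DMSO final) at 28C until 120 hpf, then scored by brightfield for body axis defects.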

Measured: AC50

Chain of Cellular tumor antigen p53 (Homo sapiens) (P04637 whole entry, looked up): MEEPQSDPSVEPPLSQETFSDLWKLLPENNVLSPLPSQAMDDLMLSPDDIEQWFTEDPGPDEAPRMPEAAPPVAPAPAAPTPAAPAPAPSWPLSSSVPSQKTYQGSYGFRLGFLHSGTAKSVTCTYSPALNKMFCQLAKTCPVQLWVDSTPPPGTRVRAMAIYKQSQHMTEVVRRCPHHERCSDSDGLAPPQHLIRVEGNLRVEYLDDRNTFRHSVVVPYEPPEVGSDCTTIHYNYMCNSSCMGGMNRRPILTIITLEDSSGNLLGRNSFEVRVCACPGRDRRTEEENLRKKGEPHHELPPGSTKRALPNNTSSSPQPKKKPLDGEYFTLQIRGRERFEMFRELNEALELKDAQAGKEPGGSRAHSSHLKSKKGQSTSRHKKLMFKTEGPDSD

CCCN(CCC)c1c([N+](=O)[O-])cc(C(C)C)cc1[N+](=O)[O-]
not listed: [8] | [9] | [10]
inactive: all other assays above

CC(C)Nc1ccc(Nc2ccccc2)cc1
active: [1] 14.6 µM and 23.1 µM | [4] 46.1 µM and 45.9 µM and 19.2 µM | [8] 66.4 µM and 78.4 µM and 24 µM | [9] 14.9 µM
inactive: [1] | [2] | [5] | [9]

C/C(=N\NC(=O)Nc1cc(F)cc(F)c1)c1ncccc1C(=O)O
inactive: [1] | [2] | [3] | [5]

[N-]=[N+]=[N-]
not listed: [3]
inactive: all other assays above

Nc1ccc(Cl)cc1
not listed: [3] | [7]
inactive: all other assays above

CCOP(=S)(NC(C)C)Oc1ccccc1C(=O)OC(C)C (centres undefined)
inactive: [1] | [2] | [8] | [5] | [9]
active: [4] 33.5 µM

O=S(=O)(c1ccc(O)cc1)c1ccc(O)cc1
inactive: [1] | [2] | [3] | [4] | [5]

CC(C)(C)OOC(C)(C)C
not listed: [3]
inactive: all other assays above

CCCCN(CC)C(=O)SCCC
inactive: [1] | [2] | [4] | [8] | [5] | [9]

ClC1=C(Cl)C2(Cl)C3C(Cl)C(Cl)CC3C1(Cl)C2(Cl)Cl (centres undefined)
active: [1] 61.5 µM and 80.2 µM | [2] 55.6 µM | [4] 64.1 µM | [8] 86.4 µM | [5] 46.1 µM | [9] 63.5 µM
inactive: [2] | [4] | [8] | [5] | [9] | [6] | [7] | [10]

O=c1ssc(Cl)c1Cl
active: [2] 73.7 µM | [3] 61.2 µM
inactive: [1] | [5] | [9]

CCOP(=S)(OCC)SCn1nnc2ccccc2c1=O
inactive: [1] | [2] | [4] | [8] | [5] | [9]

CCOS(=O)(=O)OCC
not listed: [3]
inactive: all other assays above

CC1(C)CN=C(NN=C(/C=C/c2ccc(C(F)(F)F)cc2)/C=C/c2ccc(C(F)(F)F)cc2)NC1
inactive: [4] | [9]
active: [1] 20.6 µM | [2] 31.6 µM | [8] 44.7 µM | [5] 46.1 µM

CCCCOCCOP(=O)(OCCOCCCC)OCCOCCCC
inactive: [1] | [2] | [4] | [5] | [9]

c1ccc2c(c1)sc1ccccc12
inactive: [1] | [2] | [4] | [8] | [5] | [9]

CO/N=C(/C(=O)OC)c1ccccc1COc1ccccc1C
inactive: [2] | [4] | [8] | [5] | [9]
active: [1] 27.1 µM

COC(N)=O
inactive: [1] | [2] | [4] | [8] | [9]

O=[N+]([O-])c1ccccc1
not listed: [3]
inactive: all other assays above

C=CC(=O)OCC(CC)(COC(=O)C=C)COC(=O)C=C
inactive: [1] | [8] | [9]
active: [1] 86.6 µM | [2] 69.2 µM and 16.2 µM | [4] 75.7 µM and 97.1 µM | [5] 85.1 µM and 89.1 µM | [9] 69.1 µM

O=P(OCC(Br)CBr)(OCC(Br)CBr)OCC(Br)CBr (centres undefined)
inactive: [1] | [2] | [4] | [5]
active: [1] 80.2 µM | [3] 75.3 µM and 86.9 µM | [8] 66.9 µM and 74.7 µM | [9] 75.7 µM and 73.6 µM

c1ccc2c(c1)Nc1ccccc1S2
not listed: [3]
inactive: all other assays above

OCC1CO1 (centres undefined)
not listed: [3]
inactive: all other assays above

Cc1ccc(N)cc1N
inactive: [1] | [2] | [8] | [5] | [9] | [6] | [10]
active: [9] 14.7 µM

CCOC(=O)c1ccccc1C(=O)OCC
not listed: [3] | [5]
inactive: all other assays above

C=C(C)C(=O)OCC1CO1 (centres undefined)
inactive: [1] | [2] | [4] | [8] | [5] | [9]

Cc1ccc2c(c1N)C(=O)c1ccccc1C2=O
inactive: [1] | [2] | [4] | [8] | [5] | [9]

O=P(Oc1ccccc1)(Oc1ccccc1)Oc1ccccc1
not listed: [3]
inactive: all other assays above

CCC(C)(C)c1ccc(O)cc1
active: [7] 51.1 µM | [10] 19 µM
not listed: [3]
inactive: all other assays above

NNC(N)=S
inactive: [1] | [2] | [4] | [8] | [9]

FC(F)(F)c1ccc(Cl)cc1
inactive: [1] | [2] | [8] | [9]

O=S1(=O)OCC2C(CO1)C1(Cl)C(Cl)=C(Cl)C2(Cl)C1(Cl)Cl (centres undefined)
not listed: [6] | [7] | [10]
inactive: all other assays above

CCN(CC)C1CCCCC1
inactive: [1] | [2] | [8] | [5] | [9]

COP(=O)(O)OC
inactive: [1] | [2] | [9]
active: [5] 85.6 µM

CCCCN(CCCC)N=O
inactive: all assays above

Cc1cccc(N)c1
not listed: [3]
inactive: all other assays above

O=NN1CCCC1
inactive: [1] | [2] | [8] | [5] | [9]

CCN(CC)c1ccccc1
inactive: [2]

CCOc1ccc(C(C)(C)COCc2cccc(Oc3ccccc3)c2)cc1
inactive: [2]
